{"source": "paper PMC5540273", "about": "(PLoS ONE, 2017)"}
{"system": "BTK", "details": "concentration: 1 μM,replicates: in singlicate; n = 1", "units": {"%Inh": "%"}}
{"compound": "CS(=O)c1ccc(-c2coc3ccc(-c4n[nH]c(=O)o4)cc23)cc1", "note": "(stereo not shown);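 further: KINOMEscan kinase panel screen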", "%Inh": 20}
{"compound": "O=C(Nc1cccc(Oc2ccc3nccn3n2)c1)Nc1cccc(C(F)(F)F)c1", "%Inh": 0}
{"compound": "CCNCC(Cc1ccccc1)NC(=O)c1cc(Br)c(-c2ccnc3[nH]ccc23)s1.Cl.Cl", "note": "(stereo not shown) [GSK1383280]", "%Inh": 0}
{"compound": "COC(=O)Nc1nc2cc(Oc3ccc(NC(=O)Nc4cc(C(F)(F)F)ccc4Cl)cc3)ccc2[nH]1.Cl", "note": "[GW697465]", "%Inh": 7}
{"compound": "COc1cc2nccc(Nc3ccc(Oc4ccccc4)cc3)c2cc1OC.Cl", "note": "[GI261656]", "%Inh": 93.3}
{"compound": "Cc1ccc2c(-c3ccnc(Nc4ccc(C(F)(F)F)cc4)n3)cnn2n1", "note": "[GW819776]", "%Inh": 0}
{"compound": "O=C(Nc1ccccc1)c1cccc(Oc2ccc3nccn3n2)c1", "%Inh": 0}
{"compound": "C[C@@H](Oc1cc(-n2cnc3cc(-c4ccncc4)ccc32)sc1C(N)=O)c1ccccc1Cl", "note": "[GSK479719]", "%Inh": 0}
{"compound": "CS(=O)(=O)Nc1ccc(-c2ccnc3[nH]ccc23)cc1", "note": "[GSK993273]", "%Inh": 0}
{"compound": "NC(=O)c1ccc(-c2cc3ncnc(SCC(=O)O)c3s2)cc1", "%Inh": 8}
{"compound": "CN(c1ccc2c(c1)nc(NCc1ccc(F)cc1)n2C)c1ccnc(Nc2ccc(CS(C)(=O)=O)cc2)n1.Cl", "note": "[GW813244]", "%Inh": 0}
{"compound": "Cn1ccc2ncnc(Oc3ccc(NC(=O)Nc4cccc(C(F)(F)F)c4)c(F)c3)c21", "%Inh": 30}
{"compound": "CCOC(=O)N1CCC(n2cnc(-c3ccc(F)cc3)c2-c2ccnc(N)n2)CC1", "note": "[SB-219952]", "%Inh": 32}
